# An excerpt weighted towards active compounds, which were near 4.7% of everything screened.
# HTT prom inh: inhibits huntingtin promoter activity; HEK293 HTT promoter firefly luciferase reporter, 24 h; Potency, µM (series often up to 57.5 µM), hits mostly inhibitors; 48,000 tested, 0.93% active; AID 1508623; note: nearly all actives have a fitted effect of over 50% in size
#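 HEK293 cells carrying firefly luciferase reporters were seeded at 2,500 per well in Opti-MEM and cultured for 24 h. They were then treated with compounds at up to 57.5 uM final for 24 h at 37 degrees C before Dual-Glo luminescence readout.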
# GALC G270D act: galactocerebrosidase G270D activity enhancement, cell-based; P54803; 145M-Twi-hGALC-G270D cells (Twitcher mouse brain line with human GALC G270D), HMU-beta-Gal fluorescence, 48 h; Potency, µM (doses to about 57.5 µM), hits mostly activators; 45,000 tested, 0.1% active; note: nearly all actives have a fitted effect of over 65% in size
#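 Fluorogenic HMU-b-Gal hydrolysis (0.1 mM final, pH 5.2 citrate-phosphate with 1 mg/mL sodium taurocholate; carbonate stop buffer) measures mutant GALC activity after compound treatment of live 145M-Twi Twitcher brain cells stably carrying human GALC-G270D, with wild-type GALC line alongside; activation sought.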
# DRV1 agonist: GPR32 (DRV1) agonism, beta-arrestin recruitment; O75388; CHO-K1 GPR32 beta-arrestin PathHunter luminescence, 90 min; zero percent set by DMSO-only wells; 48,000 tested, 2.5% active; AID 1346428; activation, % at 76.9 µM;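 active = activation of at least 60% and not above a set upper limit, about 1 call in 100 departs from these limits; inconclusive = activation of 40% to 60%, or above that upper limit; inactive = activation under 40%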
#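 Cells are plated overnight, treated with compounds in DMSO for 90 minutes at 37 °C, and developed with PathHunter detection reagent for 1 hour before luminescence is read; signal reflects beta-arrestin binding to GPR32 in engineered CHO-K1 cells.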
# NTMT1 inhibitor: inhibitors of human N-terminal methyltransferase NTMT1 | Q9BV86 | NTMT1 MTase-Glo SAH luminescence, purified enzyme | Potency, µM (highest dose often 114 µM), most hits filed as inhibitors | 59,000 tested, 2.5% active | AID 1645870; note: nearly all actives have a fitted effect of over 65% in size
# Target sequence (Q9BV86 whole entry, looked up): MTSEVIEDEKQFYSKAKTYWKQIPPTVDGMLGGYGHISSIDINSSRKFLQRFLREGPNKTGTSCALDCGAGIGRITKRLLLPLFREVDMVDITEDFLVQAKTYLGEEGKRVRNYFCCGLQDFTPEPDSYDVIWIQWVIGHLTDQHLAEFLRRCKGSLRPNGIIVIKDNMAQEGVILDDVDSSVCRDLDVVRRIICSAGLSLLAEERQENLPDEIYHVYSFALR
# FH mod: Identification of activators of human fumarate hydratase by quantitative high-throughput screening. FH coupled MDH/diaphorase resazurin fluorescence, 15 min. Fumarate hydratase, mitochondrial (Homo sapiens), P07954. 54,000 tested, 0.22% active. Potency, µM (highest dose often 79.9 µM), most hits filed as inhibitors; note: the screen sought activators but most active calls are inhibition curves; nearly all actives have a fitted effect of over 45% in size
# Target sequence (P07954 whole entry, looked up): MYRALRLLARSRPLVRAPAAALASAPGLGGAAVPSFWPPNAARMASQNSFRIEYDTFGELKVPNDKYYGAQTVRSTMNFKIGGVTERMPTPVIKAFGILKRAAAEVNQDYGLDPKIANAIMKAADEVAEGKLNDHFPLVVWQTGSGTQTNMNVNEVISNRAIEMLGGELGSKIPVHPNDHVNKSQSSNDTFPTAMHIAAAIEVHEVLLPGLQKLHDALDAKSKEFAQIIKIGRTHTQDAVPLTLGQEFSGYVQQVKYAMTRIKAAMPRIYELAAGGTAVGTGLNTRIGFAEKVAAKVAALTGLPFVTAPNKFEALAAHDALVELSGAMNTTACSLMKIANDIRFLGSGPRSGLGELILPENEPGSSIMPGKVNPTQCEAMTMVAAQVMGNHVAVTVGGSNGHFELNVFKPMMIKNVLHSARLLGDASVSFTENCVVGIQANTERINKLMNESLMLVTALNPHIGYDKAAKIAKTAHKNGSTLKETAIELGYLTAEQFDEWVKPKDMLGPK
# HTT-AS promoter: activates huntingtin-antisense promoter activity; HEK293 HTT-AS promoter firefly luciferase reporter, 24 h; response scale: percent change from vehicle, -100% = no light; Potency, µM (doses to about 57.5 µM), hits mostly activators; 48,000 tested, 0.24% active; note: nearly all actives have a fitted effect of over 55% in size
#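 HEK293 Fluc reporter, 2,500 cells/well, 24 h pre-culture; cpds up to 57.5 uM final, 24 h 37 degrees C; Dual-Glo, 10 min RT; normalized vehicle = 0%, zero RLU = -100%.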
# A number is an active result; – = inactive; ? = inconclusive; · = no result shown; ! = a repeat was not active; [ ] = another dose, or the depositor's remark. Unless noted, calls come from the whole dose curve; as a rule, active = well fitted curve in the direction sought with a large enough effect; inconclusive = small, poorly fitted or top-dose-only effect, or another doubt; inactive = no such curve, though single readings can be large; an effect the other way counts as inactive or inconclusive.
SMILES,HTT prom inh,GALC G270D act,DRV1 agonist,NTMT1 inhibitor,FH mod,HTT-AS promoter
N#CCc1ccc(O)cc1O[C@@H]1O[C@H](CO)[C@@H](O)[C@H](O)[C@H]1O,·,·,·,–,–,·
COc1ccc(NC(=O)c2sc3nc4c(cc3c2N)CN(C(C)C)CC4)c(OC)c1,–,–,81,?,–,–
Cc1ccc(N=C2NC(=O)CC(C(=O)Nc3cc(C(F)(F)F)ccc3Cl)S2)cc1 (stereo not given),?,–,80,–,–,–
COc1cccc(CNc2ccc(S(=O)(=O)Nc3ccc4ccccc4c3)cc2)c1O,·,·,·,–,·,·
COc1ccc(CNC(=O)Nc2ccc3c(c2)N(C)C(=O)c2ccccc2S3)cc1OC,?,–,–,–,?,–
COc1ccc(Nc2ncnc3sc4c(c23)CCCC4)cc1,–,–,94.2,22.4µM,–,–
COc1cccc(CN2C(=O)c3ccccc3NC2c2ccc(OC)c(COc3c(C)cc(NC(C)=O)cc3C)c2)c1 (stereo not given),·,·,·,–,·,·
CC(C)(C)OC(=O)N1CCN(c2ccc(NCc3ccoc3-c3ccc(C#N)cc3)cc2)CC1,·,·,·,–,·,·
Cc1ccc(Cn2nnc(C(=O)Nc3ccc(F)c(F)c3)c2N)cc1,–,–,–,–,–,–[11.5 µM]
COc1cccc(NC(=O)CC2C(=O)OCCN2Cc2ccccc2)c1 (stereo not given),–,–,–,?,–,–
COc1cccc(NCc2ccc(O)c3ncccc23)n1,·,·,·,–,·,·
COc1cc(NC(C)CCCN)c2ncccc2c1 (stereo not given),–,–,–,40µM,?,–
CCN(CC)CCNC(=O)COc1ccc(Cl)cc1,–,–,–,–,–,–
CC/C(=C(/c1ccc(/C=C/C(=O)O)cc1)c1ccc2[nH]ncc2c1)c1ccc(F)cc1Cl,·,·,·,31.6µM,·,·
O=C(c1ccc(Br)cc1)N1CCC(c2nc3ccccc3s2)CC1,–,–,–,–,?,–
COc1cccc(C(=O)Nc2ccccc2C(=O)OCc2cc(=O)n3c(C)csc3n2)c1,–,–,–,–,–,–
O=C(COc1ccccc1)NCCc1csc(-c2ccc(Cl)cc2)n1,?,–,95,–,–,–
COc1ccc(C(Nc2ccccn2)c2ccc3ccc(C)nc3c2O)cc1C (stereo not given),?,–,90,–,–,–
CCOC(=O)c1ccc(Nc2nc3ccccc3nc2NS(=O)(=O)c2ccc(Cl)cc2)cc1,?,–,?,–,–,–
CC1CCN(C(=O)c2cc(-c3ccc(Cl)cc3)on2)CC1,–,–,–,–,–,2µM
CCOc1nc2c(N)ncnc2n1CC,·,·,·,–,–,·
Cc1ccccc1N1CC(c2nc3ccccc3n2Cc2ccc(Br)cc2)CC1=O (stereo not given),?,–,91.7,–,?,–
Cc1ccc(CNC(=O)c2ccc3nc(SCc4ccc(F)cc4)[nH]c3c2)cc1,22µM,–,–,?,?,–
O=S(=O)(c1ccc(Cl)cc1)N1CCC(c2ccncc2)CC1,–,–,–,–,–,–
CC1CCN(S(=O)(=O)c2ccc(C(=O)Nc3nc4ccc(F)cc4s3)cc2)CC1,–,–,–,–,–,–
SMILES,HTT prom inh,GALC G270D act,DRV1 agonist,NTMT1 inhibitor,FH mod,HTT-AS promoter
CN(C)CCCNc1nc(CN2CCN(C(c3ccc(Cl)cc3)c3ccc(Cl)cc3)CC2)nc2ccccc12,·,·,·,–,–,·
CCCC(CCC)C(=O)NCc1ccc2c(cnn2-c2ccccc2OC)c1,·,·,·,–,–,·
O=c1c(O)c(-c2cc(O)c(O)c(O)c2)oc2cc(O)cc(O)c12,–,·,–,28µM!,–,–
Cc1cc(-c2nnc3n2CCCCCCC3)c(C)n1-c1ccccc1,·,·,·,–,·,·
Cc1ccc2c(c1)c(=O)c1ccccc1n2CCCC(=O)Nc1c(F)cccc1F,–,1.1µM,–,–,–,–
COc1cccc(CNc2ccc(S(=O)(=O)Nc3nc(C)cs3)cc2)c1O,·,·,·,–,·,·
O=C(/C=C/c1ccccc1)Nc1nc(-c2cccs2)ns1,–,–,81,–,–,–
CC(=O)c1ccc(NC(=O)CC2Nc3cc(C)c(C)cc3NC2=O)cc1 (stereo not given),?,–,–,–,–,–
CC(C)NC(=O)C1CCN(C(=O)c2cc3sccc3n2Cc2ccc(Cl)cc2)CC1,8.91µM,–,–,–,–,–
CS(=O)(=O)c1ccc(-c2cn3ccccc3n2)cc1,–,–,–,7.1µM,–,?
CCCC(O)c1nc2ccccc2n1CCCOc1ccc(Cl)cc1 (stereo not given),?,–,68.1,–,–,–
COc1ccc(N2CCN(CC(O)COc3ccc(C)c(C)c3)CC2)cc1 (stereo not given),–,–,–,?,–,–
O=C(CN(c1cccc(C(F)(F)F)c1)S(=O)(=O)c1ccccc1)Nc1cccc(Cl)c1,28µM,–,–,–,?,–
CCN(Cc1ccccc1)C(=O)c1cc2c(=O)[nH]c3ccc(C)cc3c2s1,–,–,–,89µM,?,–
CCOc1ccc(Nc2ncnc3c2nc2n3CCCCC2)cc1,?,–,85.1,–,–,–
COc1ccc(Cl)cc1-c1cc(=O)[nH]c(=S)n1CC(N)=O,·,·,·,–,·,·
O=C(Nc1ccc(S(=O)(=O)Nc2nccs2)cc1)c1ccnc2ccccc12,·,·,·,–,·,·
Fc1ccc(-n2ncc3c(NCCCn4ccnc4)ncnc32)cc1,–,–,?,–,–,2.82µM
CC1(CO)CC[C@]2(C(=O)O[C@@H]3O[C@H](CO)[C@@H](O)[C@H](O)[C@H]3O)CC[C@]3(C)C(=CCC4[C@@]5(C)C[C@H](O)[C@H](O[C@@H]6OC[C@@H](O)[C@H](O)[C@H]6O)[C@@](C)(CO)C5CC[C@]43C)C2C1 (stereo not given in full),·,·,·,–[12.6 µM],–,·
COc1ccc(C(=O)c2ccc(-c3no[n+]([O-])c3C#N)cc2)cc1,·,·,·,–,·,·
O=C1Nc2ccc(I)cc2C1=Cc1cc(Br)c(O)c(Br)c1,–,·,·,17.1µM,?,–
CC1CCN(c2nc3ccc(C(=O)NCc4ccccc4)cc3s2)CC1,0.11µM,–,–,–,–,–
